# Only a selection was taken, and hits are over-represented in it overall.
# HBB splice mod = qHTS Assay for Modulators of Hemoglobin Beta Chain Splicing. HBB splicing reporter cell assay, activation; EGFP reporter with mutant IVS2-654 intron; response scale: normalised to 500 nM splice-correcting PNA. Potency, µM (highest dose often 46.1 µM), inactives show at the top dose activation, hits mostly activators. 0.06% of 65,000 active. AID 925, 2007; further: potency means the concentration at half of the fitted maximal effect; 0% is about no effect
#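 Compounds were applied for 2 days to HeLa EGFP-654 cells, 500/well in Optimem with 2% FCS. The reporter's EGFP is disrupted by mis-splicing of beta-globin intron IVS2-654. Readout: summed well GFP fluorescence from 488 nm laser scanning; reference was 500 nM antisense […] 654 PNA.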
# ERK AVP block = qHTS Assay for Inhibitors of the ERK Signaling Pathway using a Homogeneous Screening Assay | HEK293-V1b, vasopressin-stimulated pERK AlphaScreen | Potency, µM (highest dose often 57.5 µM), for the others: at the top dose activity, negative = inhibition, hits mostly inhibitors | 0.99% of 72,000 active | AID 995, 2007; further: potency means the concentration at half of the fitted maximal effect; on the % scale 0 is the no-effect control and ±100 the full control effect; nearly all actives have a fitted effect of over 55% in size
#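 qHTS, compounds titrated on V1b-expressing HEK293 cells. Preincubation 30 min at 37C, vasopressin 25 nM for 5 min, lysis 10 min, bead incubation 5 hr at room temperature.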
# IkB signaling = IkB Signaling | ABC-DLBCL IkBa-CBG/CBR dual luciferase ratio, 4 h; response scale: scaled: untreated 0%, proteasome inhibitor 100% | 0.04% of 110,000 active | Potency, µM (series often up to 57.1 µM), for inactives: top-dose IkBa stabilization activation; active means well fitted curve in the direction sought with a large enough effect in the signal ratio, not every such curve was filed as active; inconclusive means small, poorly fitted or top-dose-only effect, or a change in a side signal; the % refers to the signal ratio;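 further: potency means the concentration at half of the fitted maximal effect; the direction sought is a rising ratio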
#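 Curves were fitted separately to fusion (green), unfused (red) and ratio luminescence, then classed by r2, magnitude and activity. Cells: OCI-Ly3, 4 h compound plus doxycycline at 37C; 10 uM MG-132 defined full response.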
# GFP derepression = qHTS Assay for Epigenetic Modulators. mouse C127i GFP locus derepression, cytometry, 30 h. Potency, µM (series often up to 46.1 µM), inactives show at the highest dose GFP derepression (activation). AID 597, 2007. 0.09% of 68,000 active; further: % of control where 0% means no effect
#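 Locus derepression in mouse mammary C127i cells whose integrated CMV-GFP reporter is normally silent; GFP expression after 30 h compound treatment was quantified by counting fluorescent cells.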
# CRE-bla Fsk = Cell signaling CRE-BLA (Fsk stim) | Potency, µM (doses to about 38.2 µM), for inactives: top-dose activity change, negative = inhibition, most hits filed as activators | CHO CRE-bla reporter (cAMP response element driving beta-lactamase), forskolin EC10, beta-lactamase ratio | 2.5% of 71,000 active; active means well fitted activation curve with a large enough effect in the signal ratio, with a control signal flat, not every such curve was filed as active; inconclusive means small, poorly fitted or top-dose-only effect, or effect the other way, or a change in a side signal; the % refers to the signal ratio; further: potency means the concentration at half of the fitted maximal effect; % of control where 0% means no effect
#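 CHO CRE-bla cells, overnight plating in Opti-MEM with 0.5% dialyzed FBS; cpd titration + EC10 NKH 477, 3 h 37 °C; CCF4 2 h RT; ex 405/em 460 vs 530 ratio → %Activity, AC50.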
# An asterisk follows results filed as active; ? = inconclusive; . = no result shown; ! = a repeat was not active; [ ] = dose if it differs, or a comment. Unless noted, the call rests on the fitted dose curve; in most records, active means well fitted curve in the direction sought with a large enough effect; inconclusive means small, poorly fitted or top-dose-only effect, or another doubt; inactive means no such curve, though single readings can be large; an effect the other way counts as inactive or inconclusive.
SMILES,HBB splice mod,ERK AVP block,IkB signaling,GFP derepression,CRE-bla Fsk
O=C(CSc1nc2ccccc2[nH]1)Nc1ccc2c(c1)OCCO2,0%[57.5 µM],32µM*,?,0%,-10%
CCCCNC(=O)COC(=O)c1cc2c(C)nn(-c3ccccc3)c2s1,1%[0.369 µM],-11%,6%,-2%,5µM*
Cc1cccc(C)c1NC(=O)CN(C)S(=O)(=O)c1ccc2c(c1)n(C)c(=O)c(=O)n2C,.,.,1%,.,.
COc1cc2cc(C(c3nnnn3C3CCCCC3)N(C)C3CCCCC3)c(=O)[nH]c2cc1OC (configuration not stated),0%[57.5 µM],-24%,?,-2%,13µM*
N[C@@H]1[C@@H]2[C@@H]3C[C@H]4N(CC[C@@]14C(=O)C(=O)O)CC3=CCO[C@@H]2CC(=O)O,3%[9.22 µM],-11%[11.5 µM],0%[11.4 µM],2%[9.22 µM],-4%[7.6 µM]
COc1cccc2oc(-c3ccccc3)cc(=O)c12,.,-10%,.,.,.
COC(=O)Cc1c(C)c2ccc(OC(=O)c3ccco3)cc2oc1=O,0%,4µM*,1%,4%,10µM*
CCn1nc(C(=O)OCC(=O)N2CCc3ccccc32)c2ccccc2c1=O,0%,1%,-2%,0%,?
CCc1nnc(NC(=O)CSc2nnc(-c3ccc(O)cc3)n2-c2ccccc2)s1,0%[57.5 µM],-20%,1%,2%,5%
Cc1cc(C)nc(Sc2nc(C)nc3c2oc2ccccc23)n1,7%[0.369 µM],-22%,1%,2%,2%
COc1cccc(-c2cc(N(C)Cc3ccco3)ncn2)c1,2%,-6%,-1%[11.4 µM],2%[9.22 µM],13%
Cc1ccc2[nH]c(-c3ccccc3)cc(=O)c2c1,-4%[0.0738 µM],-6%,14%,0%,1.6µM*
CCCCOc1ccc(Cn2c(=O)sc3ccccc32)cc1,.,.,2%,.,.
CS(=O)(=O)N1CCN(C(=O)c2csc3ccccc23)CC1,-1%,7%,-3%,3%,10µM*
COC(=O)c1ccc(CSc2nc3ccccc3c(=O)n2-c2ccc(OC)c(OC)c2)o1,0%[57.5 µM],13%,0%,1%,13µM*
CCOC(=O)c1sc(NC(=O)CSc2nnc(-c3ccco3)n2CC)c(C(=O)OCC)c1C,0%,9%,?,5%,6%
N#Cc1cccc(-c2nccc(NCc3cccnc3)n2)c1,-1%,16µM*,0%[11.4 µM],0%[9.22 µM],?
CCN(CC)S(=O)(=O)c1ccc2c(c1)c(=O)c(C(=O)NCc1ccc(Cl)cc1)cn2C,.,.,1%,.,.
OC1CCCN(c2c3c(nc4cc(-c5cccc(Cl)c5)nn24)CCC3)C1 (configuration not stated),2%,?,-3%,4%,?
Cc1nc(N2CCN(C(=O)c3ccco3)CC2)c2oc3ccccc3c2n1,3%,?,?,5%,4µM*
O=S(=O)(O)c1ccc(NN(c2c(O)ccc3ccccc23)S(=O)(=O)O)cc1,-1%[9.22 µM],-17%[11.5 µM],-1%[11.4 µM],2%[9.22 µM],-1%[7.6 µM]
COc1ccccc1-c1nnc2sc(-c3cc4ccccc4o3)nn12,3%,-11%,-4%,3%,4µM*
COc1cc(C(c2sc3nc(C)nn3c2O)N2CCOCC2)cc(OC)c1OC (configuration not stated),-1%,.,13%,.,8%
CCCS(=O)(=O)c1nc(S(=O)(=O)c2ccc(C)cc2)c(NC)s1,.,.,-1%,.,.
Cc1cccc(CNc2cc(-c3ccccc3C)ncn2)c1,-2%,10µM*,-1%[11.4 µM],-3%[9.22 µM],?
CN(C)c1nc(-c2cccc(NS(C)(=O)=O)c2)nc2ccccc12,0%,-12%,-2%[11.4 µM],2%[9.22 µM],13µM*
Cc1ccc(Nc2cc(C)nc(-n3nc(C)cc3C)n2)cc1,.,.,-2%,.,.
CC(C)Sc1nc2c(cnn2-c2ccc(F)cc2)c(=O)[nH]1,0%,.,-3%,.,3.2µM*
O=C(O)c1c2c(c(O)c3c1CN(C1CCCCC1)CO3)OCN(C1CCCCC1)C2,2%[9.22 µM],-6%[11.5 µM],0%[11.4 µM],-3%[9.22 µM],-3%[7.6 µM]

# Bioassay records deposited in PubChem by National Center for Advancing Translational Sciences (NCATS).
